High-throughput results: PubChem, The Scripps Research Institute Molecular Screening Center
DAX1 inh-1: DAX1 (NR0B1) inhibitors on StAR promoter, primary screen, cell-based, luminescence, SF-1 (NR5A1), full-length DAX-1; inhibition, % at 6.8 µM; 370,000 tested, 1.1% active; HEK293T StAR-luciferase reporter, SF-1/DAX-1 repression relief; AID 652010, 2013;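 active = inhibition above the mean over all tested compounds plus 3 SD, cut at about 3.6% in these data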;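 also: 0% = DAX-1 cells with DMSO and 100% = cells lacking DAX-1 with DMSO; higher inhibition means more luminescence from relief of DAX-1 repression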
hgDAF12 agonist: H. glycines DAF-12 receptor agonists, primary screen, cell-based, luminescence, HEK293, GAL4 fusion, UAS-luciferase; 370,000 tested, 1.8% active; activation, % at 6.8 µM; AID 687014, 2013; HEK293 GAL4-hgDAF12 UAS-luciferase reporter, agonist luminescence; normalized to butyrate control; Nuclear hormone receptor DAF-12 (Heterodera glycines), GAL4 fusion;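 active = activation above a cutoff set at the mean of all screened compounds plus 3 SD, cut at about 10% in these data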;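 also: 0% = DMSO wells and 100% = sodium butyrate wells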
hcDAF-12 act: H. contortus DAF-12 nuclear receptor activators, primary screen, cell-based, luminescence, HEK293, lit1-tk-luc reporter. HEK293 hcDAF-12 lit1-tk-luc reporter; 0% DMSO, 100% Δ7-dafachronic acid. activation, % at 6.8 µM. 370,000 tested, 1.4% active;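 active = activation above the mean of all tested compounds plus 3 SD, cut at about 5.5% in these data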;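 also: 100% = response to 3 µM Δ7-dafachronic acid high control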
AHR activator: AHR activators, primary screen, cell-based, luminescence, luciferase reporter, human; AID 2796, 2010; activation, % at 5 µM; AHR-responsive luciferase reporter cells; Aryl hydrocarbon receptor (Homo sapiens), P35869; 320,000 tested, 2.5% active; in the data active = activation above about 47%;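 also: 0% = vehicle wells and 100% = reference agonist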
Target sequence (P35869 whole entry, looked up): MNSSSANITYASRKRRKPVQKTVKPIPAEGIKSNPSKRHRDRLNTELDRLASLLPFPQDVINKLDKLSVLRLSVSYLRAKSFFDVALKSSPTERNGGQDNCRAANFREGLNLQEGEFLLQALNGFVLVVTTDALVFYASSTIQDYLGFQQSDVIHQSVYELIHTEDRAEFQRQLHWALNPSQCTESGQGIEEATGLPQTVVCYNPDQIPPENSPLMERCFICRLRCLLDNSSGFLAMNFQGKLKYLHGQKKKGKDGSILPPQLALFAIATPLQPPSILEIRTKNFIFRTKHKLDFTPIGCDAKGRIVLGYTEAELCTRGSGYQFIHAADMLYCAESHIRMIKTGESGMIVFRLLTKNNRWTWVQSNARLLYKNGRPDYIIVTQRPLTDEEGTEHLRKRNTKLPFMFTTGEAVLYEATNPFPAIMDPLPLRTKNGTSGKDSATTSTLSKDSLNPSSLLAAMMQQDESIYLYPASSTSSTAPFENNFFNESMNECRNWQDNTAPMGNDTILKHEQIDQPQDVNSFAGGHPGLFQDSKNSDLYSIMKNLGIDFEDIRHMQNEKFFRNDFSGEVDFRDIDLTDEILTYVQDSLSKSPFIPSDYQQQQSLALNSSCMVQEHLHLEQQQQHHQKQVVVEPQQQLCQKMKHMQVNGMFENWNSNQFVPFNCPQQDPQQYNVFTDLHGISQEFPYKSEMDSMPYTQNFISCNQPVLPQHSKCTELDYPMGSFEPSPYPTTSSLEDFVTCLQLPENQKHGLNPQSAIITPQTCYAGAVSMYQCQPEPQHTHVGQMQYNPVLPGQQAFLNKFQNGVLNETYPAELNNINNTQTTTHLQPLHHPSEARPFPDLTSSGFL
ssDAF-12 act: S. stercoralis DAF-12 nuclear receptor activators, primary screen, cell-based, luminescence, HEK293, GRIP1 co-expression, lit1-tk-luc | HEK293 ssDAF-12/GRIP1 lit1-tk-luc reporter; % of 3 µM dafachronic acid response | 370,000 tested, 1% active | Nuclear hormone receptor DAF-12 (Strongyloides stercoralis) | activation, % at 6.8 µM;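 active = activation above the mean over all tested compounds plus 3 SD, cut at about 0.9% in these data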;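 also: 0% = DMSO-only wells and 100% = 3 µM delta7-dafachronic acid wells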
DAX1 inh-2: DAX1 (NR0B1) inhibitors, primary screen, cell-based, HEK293, Gal4-DAX1, luciferase luminescence. Nuclear receptor subfamily 0 group B member 1 (Homo sapiens), P51843. HEK293 Gal4-DAX1 luciferase reporter. inhibition, % at 6.75 µM. 340,000 tested, 0.99% active. AID 504766, 2011;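 active = inhibition above the mean over all tested compounds plus 3 SD, cut at about 4.2% in these data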;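 also: 0% = DAX1-transfected cells with DMSO and 100% = empty-vector control cells with DMSO; inhibition shows as a rise in luminescence from relieved DAX1 repression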
Starred values were filed as active, the others as inactive. A selection: hits, their analogues and other compounds. The true share with any hit is near 5.7%.

How did CC(=O)NCCC1CCN(C(=O)C2CCC(=O)N(C3CCCC3)C2)CC1 (configuration not stated) do in these assays?
DAX1 inh-1: -0.4; hgDAF12 agonist: -1.5; hcDAF-12 act: -0.1; AHR activator: 0.5; ssDAF-12 act: 1.6*; DAX1 inh-2: 0.4

What do the screens show for `CCSc1nncn1/N=C/c1ccc(OC)c(OC)c1`?
DAX1 inh-1: -0.4; hgDAF12 agonist: 4.0; hcDAF-12 act: -0.8; AHR activator: 47.6*; ssDAF-12 act: -0.7; DAX1 inh-2: 0.1

Results for N#C/C(=N\Nc1ccccc1)C(=N)N1CCCCCC1 ?
DAX1 inh-1: 2.4; hgDAF12 agonist: 10.2; hcDAF-12 act: 4.7; AHR activator: 13.7; ssDAF-12 act: 0.7; DAX1 inh-2: 6.8*

Results for Cc1ccc(S(=O)(=O)Nc2ccc(-c3nc4ccc(C)cc4s3)cc2)cc1 ?
DAX1 inh-1: 0.3; hgDAF12 agonist: 1.1; hcDAF-12 act: 1.4; AHR activator: 20.4; ssDAF-12 act: -0.6; DAX1 inh-2: -0.6

Results for COc1ccc(OC)c(S(=O)(=O)NCc2ccccn2)c1 ?
DAX1 inh-1: -0.6; hgDAF12 agonist: -0.2; hcDAF-12 act: -1.6; AHR activator: 0.8; ssDAF-12 act: 0.0; DAX1 inh-2: 1.5

What do the screens show for `CN(C)c1ccc(NC(=O)C(=O)NCCOc2ccccc2)cc1`?
DAX1 inh-1: 0.7; hgDAF12 agonist: -0.5; hcDAF-12 act: -0.3; AHR activator: 8.8; ssDAF-12 act: -1.0; DAX1 inh-2: -0.9

How did NC(=O)c1ccccc1NC(=O)/C=C/c1ccc(Cl)cc1 do in these assays?
DAX1 inh-1: 1.2; hgDAF12 agonist: 13.0*; hcDAF-12 act: 2.2; AHR activator: -8.0; ssDAF-12 act: -0.1; DAX1 inh-2: -0.8

How did Cc1ccsc1C(=O)N1CCN(C(=O)c2ccco2)CC1 do in these assays?
DAX1 inh-1: 1.4; hgDAF12 agonist: -1.8; hcDAF-12 act: 0.0; AHR activator: -0.1; ssDAF-12 act: -1.5; DAX1 inh-2: 0.5

What do the screens show for `Clc1ccc(-c2n[nH]c3c2Cc2ccccc2-3)cc1Cl`?
AHR activator: 59.7*

What do the screens show for `COc1ccc(C(=O)N[C@H](C(=O)NCCCSc2ccccc2)C(C)C)cc1`?
DAX1 inh-1: -0.4; hgDAF12 agonist: 2.2; hcDAF-12 act: -2.1; AHR activator: 6.6; ssDAF-12 act: -1.3; DAX1 inh-2: 7.8*

What do the screens show for `Cc1cc(N2CCN(c3ncccn3)CC2)nc2c(C)cccc12`?
DAX1 inh-1: -0.5; hgDAF12 agonist: 1.6; hcDAF-12 act: 2.2; AHR activator: 71.7*; ssDAF-12 act: -0.5; DAX1 inh-2: 0.6

How did COc1ccc(NC(=O)c2cc3cc(OC)ccc3oc2=N)cc1 do in these assays?
DAX1 inh-1: -0.6; hgDAF12 agonist: -0.5; hcDAF-12 act: -1.2; AHR activator: -7.2; ssDAF-12 act: -0.5; DAX1 inh-2: 0.8

Results for Cc1ccccc1CNC(=O)CN1CCCc2ccccc21 ?
DAX1 inh-1: -0.7; hgDAF12 agonist: -0.1; hcDAF-12 act: -0.2; ssDAF-12 act: -0.7

What do the screens show for `COCCNC(=O)COC(=O)c1ccc(OCC(=O)Nc2ccccc2OC)c(OC)c1`?
DAX1 inh-1: 0.2; hgDAF12 agonist: 1.0; hcDAF-12 act: -0.8; AHR activator: 2.9; ssDAF-12 act: -0.8; DAX1 inh-2: -1.1

What do the screens show for `CCN(CC)C(=O)Cn1cc(C(=O)C(=O)N2CCN(Cc3ccc4c(c3)OCO4)CC2)c2ccccc21`?
DAX1 inh-1: 0.6; hgDAF12 agonist: -0.8; hcDAF-12 act: -1.3; AHR activator: 2.4; ssDAF-12 act: -1.1; DAX1 inh-2: 0.4

What do the screens show for `CCCCOc1ccc(C(=O)Nc2ccc(SC(F)F)cc2)cc1OC`?
DAX1 inh-1: 0.0; hgDAF12 agonist: -1.3; hcDAF-12 act: -0.9; AHR activator: 14.5; ssDAF-12 act: -2.0; DAX1 inh-2: -0.3

Results for Cc1ccc2c(c1C)NC(=O)C21N2CCCC2C(C(=O)c2ccc3ccccc3c2)C12C(=O)Nc1ccccc12 (configuration not stated) ?
DAX1 inh-1: -0.5; hgDAF12 agonist: 1.5; hcDAF-12 act: 3.1; ssDAF-12 act: 1.1*; DAX1 inh-2: 2.2

What do the screens show for `Cc1cc(NC(=O)COC(=O)C2COc3ccccc3O2)no1` (configuration not stated)?
DAX1 inh-1: -0.8; hgDAF12 agonist: 0.5; hcDAF-12 act: -1.0; AHR activator: 1.7; ssDAF-12 act: -1.6; DAX1 inh-2: -1.3

What do the screens show for `Cn1cnc(NCc2ccccc2)c1[N+](=O)[O-]`?
DAX1 inh-1: -0.5; hgDAF12 agonist: 0.1; hcDAF-12 act: 0.9; AHR activator: -0.9; ssDAF-12 act: 3.4*

Results for COc1ccc(/C=N/NC(=O)c2[nH]ncc2Br)c(OC)c1 ?
DAX1 inh-1: 1.3; hgDAF12 agonist: 11.2*; hcDAF-12 act: 1.1; AHR activator: 5.2; ssDAF-12 act: -0.4; DAX1 inh-2: 2.4

How did Oc1ccc(NCc2ccccc2OCc2ccccc2F)cc1 do in these assays?
DAX1 inh-1: 0.8; hgDAF12 agonist: -2.0; hcDAF-12 act: -0.5; AHR activator: 8.4; ssDAF-12 act: -1.2; DAX1 inh-2: -0.8

What do the screens show for `O=C(NCCc1ccccc1)/C(=C\c1cccc([N+](=O)[O-])c1)NC(=O)c1ccco1`?
DAX1 inh-1: -0.5; hgDAF12 agonist: -3.5; hcDAF-12 act: -0.3; AHR activator: 2.5; ssDAF-12 act: -1.4; DAX1 inh-2: 0.1

Results for CCc1n[nH]c(=S)n1/N=C/c1ccc2c(c1)OCO2 ?
DAX1 inh-1: 0.1; hgDAF12 agonist: -0.1; hcDAF-12 act: -1.4; AHR activator: 16.6; ssDAF-12 act: -1.1; DAX1 inh-2: 4.8*

What do the screens show for `CC(C)COc1ccc(-c2nnc(-c3ccncc3)o2)cc1`?
DAX1 inh-1: 1.3; hgDAF12 agonist: 4.6; hcDAF-12 act: 2.9; AHR activator: 11.8; ssDAF-12 act: -0.9; DAX1 inh-2: 1.9

What do the screens show for `COc1ccc(-c2c(Cc3ccccc3)nc(NC(=O)c3ccccc3)n2Cc2ccccc2)cc1`?
DAX1 inh-1: 0.8; hgDAF12 agonist: -0.2; hcDAF-12 act: -1.7; ssDAF-12 act: -1.8

What do the screens show for `COc1ccc2nc(NC(=O)CSCc3c(C)noc3C)sc2c1`?
DAX1 inh-1: 0.7; hgDAF12 agonist: 2.8; hcDAF-12 act: -1.4; AHR activator: 3.7; ssDAF-12 act: -0.4; DAX1 inh-2: 3.1
